Test results from PubChem BioAssay AID1159580 (chemical genetic matrix, 2015).
Where “and” joins values, the source holds several entries; their conditions need not be identical. Equal values may be shown once. Screen size: about 5,500 compounds; about 2,000 (36%) were called active. Another 18% or so got no clear call; they are omitted. Cut-off read from the data, not from the text of the source: active = normalized growth mostly below about 0.91 (no sharp cut-off); inconclusive = no clear call, values can overlap the other calls; inactive = mostly above about 0.92. Some of the results follow.

Test: chemical genetic growth profiling, strain panel (AID 1159580);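 note: tested at 20 µM; growth read once vehicle control cultures reached saturation at 30 °C; 1 = growth at the plate median or of vehicle wells; lower values mean less growth of the strain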
Conditions: S. cerevisiae deletion strains, growth OD

Measured: normalized growth

C=C1C2CC[C@@]3(C)[C@H](c4ccoc4)OC(=O)C[C@]13O[C@H]1CC(=O)C(C)(C)[C@H](C(O)C(=O)OC)[C@@]21C (some centres undefined)
inactive: locus YAL021C, strain ccr4, stronger effect = lower value 1.06 | locus YAL026C, strain drs2, stronger effect = lower value 0.995 | locus YAL030W, strain snc1, stronger effect = lower value 0.995 | locus YBL061C, strain skt5, stronger effect = lower value 0.985 | locus YBR009C, strain hhf1, stronger effect = lower value 1.05 | locus YBR021W, strain FUR4, stronger effect = lower value 0.993 | locus YBR023C, strain chs3, stronger effect = lower value 1.01 | locus YBR171W, strain sec66, stronger effect = lower value 0.994 | locus YBR229C, strain ROT2, stronger effect = lower value 1 | locus YBR231C, strain swc5, stronger effect = lower value 0.993 | locus YBR279W, strain paf1, stronger effect = lower value 1 | locus YCL011C, strain gbp2, stronger effect = lower value 1.02 | locus YCL016C, strain dcc1, stronger effect = lower value 1.01 | locus YCL029C, strain bik1, stronger effect = lower value 1.01 | locus YCL061C, strain MRC1, stronger effect = lower value 1 | locus YCL069W, strain vba3, stronger effect = lower value 0.997 | locus YCR088W, strain abp1, stronger effect = lower value 0.999 | locus YDL005C, strain med2, stronger effect = lower value 0.989 | locus YDL035C, strain GPR1, stronger effect = lower value 1.01 | locus YDL040C, strain nat1, stronger effect = lower value 0.998 | locus YDL074C, strain BRE1, stronger effect = lower value 1.02 | locus YDL101C, strain DUN1, stronger effect = lower value 1.01 | locus YDL134C, strain PPH21, stronger effect = lower value 1.01 | locus YDL185W, strain tfp1, stronger effect = lower value 1.01 | locus YDL192W, strain arf1, stronger effect = lower value 1.01 | locus YDR001C, strain nth1, stronger effect = lower value 1.02 | locus YDR069C, strain doa4, stronger effect = lower value 0.99 | locus YDR101C, strain arx1, stronger effect = lower value 0.994 | locus YDR137W, strain rgp1, stronger effect = lower value 0.959 | locus YDR159W, strain sac3, stronger effect = lower value 0.995 | locus YDR162C, strain NBP2, stronger effect = lower value 1.02 | locus YDR195W, strain ref2 0.961 | locus YDR297W, strain sur2, stronger effect = lower value 1.02 | locus YDR318W, strain mcm21, stronger effect = lower value 1.01 | locus YDR334W, strain swr1, stronger effect = lower value 0.997 | locus YDR335W, strain msn5, stronger effect = lower value 1.01 | locus YDR388W, stronger effect = lower value 1.01 | locus YDR392W, strain spt3, stronger effect = lower value 0.958 | locus YDR502C, strain sam2, stronger effect = lower value 1.02 | locus YEL003W, strain gim4, stronger effect = lower value 1 | locus YEL037C, strain rad23, stronger effect = lower value 1 | locus YEL061C, strain CIN8 (second series), stronger effect = lower value 0.996 | locus YER015W, strain faa2, stronger effect = lower value 1 | locus YER016W, strain bim1, stronger effect = lower value 0.997 | locus YER110C, stronger effect = lower value 1.01 | locus YER111C, strain swi4, stronger effect = lower value 0.994 | locus YER155C, strain BEM2 (second series), stronger effect = lower value 0.983 | locus YER155C, strain BEM2, stronger effect = lower value 0.994 | locus YER167W, strain BCK2, stronger effect = lower value 1.01 | locus YFR010W, strain ubp6, stronger effect = lower value 0.976 | locus YGL078C, strain dbp3, stronger effect = lower value 1.02 | locus YGL086W, strain mad1, stronger effect = lower value 1.01 | locus YGL167C, strain pmr1, stronger effect = lower value 1 | locus YGL173C, strain kem1, stronger effect = lower value 1 | locus YGL227W, strain vid30, stronger effect = lower value 0.991 | locus YGL240W, strain doc1, stronger effect = lower value 0.989 | locus YGL248W, strain PDE1, stronger effect = lower value 1.01 | locus YGL253W, strain hxk2, stronger effect = lower value 0.99 | locus YGR078C, strain PAC10, stronger effect = lower value 1.01 | locus YGR135W, strain pre9, stronger effect = lower value 1.02 | locus YGR252W, strain gcn5, stronger effect = lower value 1.01 | locus YHR013C, strain ard1, stronger effect = lower value 1.01 | locus YHR027C, strain rpn1, stronger effect = lower value 0.991 | locus YHR030C, strain SLT2, stronger effect = lower value 0.963 | locus YHR079C, strain IRE1 (second series), stronger effect = lower value 1.01 | locus YHR079C, strain IRE1, stronger effect = lower value 0.98 | locus YHR094C, strain hxt1, stronger effect = lower value 1.02 | locus YHR129C, strain ARP1, stronger effect = lower value 1 | locus YHR142W, strain chs7, stronger effect = lower value 1.01 | locus YHR200W, strain rpn10, stronger effect = lower value 1.02 | locus YIL066C, strain RNR3, stronger effect = lower value 1.02 | locus YIL073C, strain SPO22, stronger effect = lower value 1.03 | locus YIL125W, strain kgd1, stronger effect = lower value 1 | locus YIR030C, strain dcg1, stronger effect = lower value 1.01 | locus YJL092W, strain hpr5, stronger effect = lower value 1 | locus YJL095W, strain BCK1 (second series), stronger effect = lower value 1.01 | locus YJL095W, strain BCK1, stronger effect = lower value 1.02 and 0.96 | locus YJL115W, strain asf1, stronger effect = lower value 0.995 | locus YJL129C, strain trk1, stronger effect = lower value 0.976 | locus YJL134W, strain LCB3, stronger effect = lower value 1.01 | locus YJL154C, strain vps35, stronger effect = lower value 0.995 | locus YJL164C, strain tpk1, stronger effect = lower value 1.03 | locus YJL166W, strain qcr8, stronger effect = lower value 1.02 | locus YJL168C, strain set2, stronger effect = lower value 1.01 | locus YJL187C, strain SWE1 (second series), stronger effect = lower value 1.01 | locus YJL187C, strain SWE1, stronger effect = lower value 1 | locus YJR043C, strain POL32, stronger effect = lower value 0.999 | locus YJR066W, strain TOR1, stronger effect = lower value 0.932 | locus YJR075W, strain HOC1, stronger effect = lower value 1.01 | locus YKL009W, strain mrt4, stronger effect = lower value 0.992 | locus YKL068W, stronger effect = lower value 1.01 | locus YKL085W, strain MDH1 (second series), stronger effect = lower value 1.01 | locus YKL085W, strain MDH1, stronger effect = lower value 1.01 | locus YKL160W, strain elf1, stronger effect = lower value 1.02 | locus YKL190W, strain CNB1, stronger effect = lower value 1 | locus YKR001C, strain vps1, stronger effect = lower value 1.01 | locus YKR026C, strain gcn3, stronger effect = lower value 0.994 | locus YKR091W, strain srl3, stronger effect = lower value 1 | locus YLL001W, strain dnm1, stronger effect = lower value 0.969 | locus YLL026W, stronger effect = lower value 1 | locus YLL041C, strain sdh2, stronger effect = lower value 1 | locus YLR027C, strain aat2, stronger effect = lower value 0.983 | locus YLR039C, strain RIC1, stronger effect = lower value 1.05 | locus YLR058C, strain SHM2, stronger effect = lower value 1.02 | locus YLR102C, strain apc9, stronger effect = lower value 1.01 | locus YLR113W, strain HOG1, stronger effect = lower value 1.01 | locus YLR221C, strain rsa3, stronger effect = lower value 0.976 | locus YLR258W, strain gsy2, stronger effect = lower value 1.01 | locus YLR262C, strain YPT6 (second series), stronger effect = lower value 1.01 | locus YLR262C, strain YPT6, stronger effect = lower value 1.02 | locus YLR268W, strain sec22, stronger effect = lower value 1 | locus YLR320W, strain mms22, stronger effect = lower value 0.982 | locus YLR342W, strain FKS1 (second series), stronger effect = lower value 0.996 | locus YLR342W, strain FKS1, stronger effect = lower value 0.99 | locus YLR357W, strain rsc2, stronger effect = lower value 0.975 | locus YLR370C, strain arc18, stronger effect = lower value 1.01 | locus YLR371W, strain rom2, stronger effect = lower value 1.02 | locus YLR384C, strain iki3, stronger effect = lower value 0.984 | locus YLR418C, strain cdc73, stronger effect = lower value 1.02 | locus YML016C, strain PPZ1, stronger effect = lower value 1.01 | locus YML032C, strain rad52, stronger effect = lower value 1.01 | locus YML120C, strain ndi1, stronger effect = lower value 1.01 | locus YML124C, strain tub3, stronger effect = lower value 1.01 | locus YMR058W, strain fet3, stronger effect = lower value 0.99 | locus YMR078C, strain ctf18, stronger effect = lower value 1.02 | locus YMR125W, strain sto1, stronger effect = lower value 0.983 | locus YMR129W, stronger effect = lower value 0.998 | locus YMR205C, strain PFK2, stronger effect = lower value 1.03 | locus YMR223W, strain ubp8, stronger effect = lower value 1.01 | locus YMR231W, strain pep5, stronger effect = lower value 0.998 | locus YMR307W, strain GAS1, stronger effect = lower value 1.01 | locus YNL067W, strain RPL9B, stronger effect = lower value 1.01 | locus YNL071W, strain lat1, stronger effect = lower value 1.02 | locus YNL128W, strain TEP1, stronger effect = lower value 1.01 | locus YNL153C, strain GIM3, stronger effect = lower value 1.01 | locus YNL183C, strain NPR1, stronger effect = lower value 0.945 | locus YNL209W, strain ssb2, stronger effect = lower value 1.01 | locus YNL233W, strain BNI4, stronger effect = lower value 1 | locus YNL248C, strain rpa49, stronger effect = lower value 0.959 | locus YNL250W, strain rad50, stronger effect = lower value 1 | locus YNL271C, strain bni1, stronger effect = lower value 1.01 | locus YNL298W, strain CLA4, stronger effect = lower value 1.01 | locus YNL307C, strain MCK1, stronger effect = lower value 1.02 | locus YNL322C, strain KRE1 (second series), stronger effect = lower value 1 | locus YNR049C, strain mso1, stronger effect = lower value 0.995 | locus YNR052C, strain pop2, stronger effect = lower value 1.01 | locus YOL006C, strain TOP1, stronger effect = lower value 1.03 | locus YOL012C, strain htz1 1.49 | locus YOL147C, strain pex11, stronger effect = lower value 1.01 | locus YOR001W, strain rrp6, stronger effect = lower value 0.953 | locus YOR061W, strain CKA2, stronger effect = lower value 1.01 | locus YOR069W, strain VPS5, stronger effect = lower value 1.01 | locus YOR070C, strain gyp1, stronger effect = lower value 0.99 | locus YOR080W, strain dia2, stronger effect = lower value 1 | locus YOR083W, strain WHI5, stronger effect = lower value 1.04 | locus YOR106W, strain vam3, stronger effect = lower value 1.02 | locus YOR136W, strain idh2, stronger effect = lower value 1.01 | locus YOR144C, strain elg1, stronger effect = lower value 1 | locus YOR184W, strain ser1, stronger effect = lower value 1.02 | locus YOR231W, strain MKK1, stronger effect = lower value 0.983 | locus YOR265W, strain rbl2, stronger effect = lower value 1.01 | locus YOR270C, strain vph1, stronger effect = lower value 0.995 | locus YOR290C, strain snf2, stronger effect = lower value 1.03 | locus YOR316C, strain cot1, stronger effect = lower value 1.01 | locus YPL051W, strain arl3, stronger effect = lower value 0.984 | locus YPL078C, strain atp4, stronger effect = lower value 1.02 | locus YPL106C, strain sse1, stronger effect = lower value 1.05 | locus YPL240C, strain hsp82, stronger effect = lower value 0.998 | locus YPL256C, strain CLN2, stronger effect = lower value 0.981 | locus YPR119W, strain clb2, stronger effect = lower value 1.01 | locus YPR141C, strain kar3, stronger effect = lower value 1 | locus YPR163C, strain tif3, stronger effect = lower value 1.01 | locus YPR167C, strain met16, stronger effect = lower value 1.01 | strain wtn01, stronger effect = lower value 1
